Here are results for 9 molecules from PubChem BioAssay (NCI).

The nature of experiment [1]: NCI Yeast Anticancer Drug Screen. Data for the rad50 strain (AID 155).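 Further: 0% = growth of vehicle-only cultures of the same strain.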 The conditions noted are these: S. cerevisiae rad50 strain growth inhibition, hits give high values. In outline: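 Relative growth inhibition (compound vs vehicle) was measured in yeast with a defined repair-gene alteration.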
Experiment [2] can be described thus: NCI Yeast Anticancer Drug Screen. Data for the mec2-1 strain (AID 157). The conditions noted are these: S. cerevisiae mec2-1 strain, hits give high values. In outline:
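Using mec2-1 yeast: add compound, measure growth, express inhibition versus vehicle-treated cultures.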

The nature of experiment [3]: NCI Yeast Anticancer Drug Screen. Data for the sgs1 mgt1 strain (AID 161).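 Further: 0% = growth of cultures given vehicle only.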 The conditions noted are these: S. cerevisiae sgs1 mgt1 strain, hits give high values. The method, boiled down: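 Growth of a repair-deficient yeast mutant was monitored after compound treatment and expressed as inhibition relative to vehicle-treated cultures.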
The nature of experiment [4]: NCI Yeast Anticancer Drug Screen. Data for the cln2 rad14 strain (AID 165).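 Further: 0% = growth equal to vehicle treated cultures.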 Conditions: S. cerevisiae cln2 rad14 strain, hits give high values. In outline:
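Yeast strain cln2 rad14, bearing defects in cell cycle control and DNA repair, serves as the test system; values reflect growth inhibition compared with vehicle.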

A short description of experiment [5]: NCI Yeast Anticancer Drug Screen. Data for the bub3 strain (AID 167). The conditions noted are these: S. cerevisiae bub3 mutant strain, hits give high values. The method, boiled down:
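Screening used yeast with an engineered genetic alteration affecting cell cycle control. Compound-exposed cultures were compared with vehicle cultures, and reduced growth was taken as inhibition.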

The nature of experiment [6]: NCI Yeast Anticancer Drug Screen. Data for the mlh1 rad18 strain (AID 175). The conditions noted are these: S. cerevisiae mlh1 rad18 strain growth inhibition, hits give high values. In outline:
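Steps: expose repair-defective yeast to compound; measure growth; express inhibition against vehicle-treated controls.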

Setting [7] is: at 5.0 µM (retest, dose inferred, filed as 0.5).
The mark [8] stands for this setting: at 50.0 µM (retest, dose inferred, filed as 5.0).

The panel holds about 79,000 compounds, 15% with a hit somewhere; the sample as a whole holds those more often. Values without a mark were called inactive. Active and inactive are the calls of the source. No stated cut-off is given here; in the data, active means growth inhibition above about 70%; inactive means the rest.

Consider `COC(=O)C1=C(C(=O)OC)C2(C)OC1c1ccccc12` (configuration not stated), for which the growth inhibition is -5% in experiment [1] (setting [7]); 96% (active) in experiment [1] (setting [8]); 98.2% (active) in experiment [1] (at 50.0 µM); 4% in experiment [2] (setting [7]); 95% (active) in experiment [2] (setting [8]); 98.1% (active) in experiment [2] (at 50.0 µM). Also, the growth inhibition was 4% in experiment [3] (setting [7]); 96% (active) in experiment [3] (setting [8]); 98% (active) in experiment [3] (at 50.0 µM); 0% in experiment [4] (setting [7]); 92% (active) in experiment [4] (setting [8]); 93.6% (active) in experiment [4] (at 50.0 µM). In addition, the growth inhibition in experiment [5] (setting [7]) was 7%; in experiment [5] (setting [8]), 98% (active); in experiment [5] (at 50.0 µM), 97% (active); in experiment [6] (setting [7]), 14%; in experiment [6] (setting [8]) it was 95% (active); in experiment [6] (at 50.0 µM), 98.3% (active).
Consider `CCCCCc1cc(/C=C2/N=C(c3ccc[nH]3)C=C2OC)[nH]c1C`, for which the growth inhibition in experiment [1] (setting [7]) is 47%; in experiment [1] (setting [8]), 77% (active); in experiment [1] (at 50.0 µM), 83.9% (active); in experiment [2] (setting [7]), 49%; in experiment [2] (setting [8]) it was 81% (active); in experiment [2] (at 50.0 µM), 85.5% (active). Also, the growth inhibition in experiment [3] (setting [7]) was 75% (active); in experiment [3] (setting [8]) it was 86% (active); in experiment [3] (at 50.0 µM) it was 86.8% (active); in experiment [4] (setting [7]), 46%; in experiment [4] (setting [8]), 81% (active); in experiment [4] (at 50.0 µM), 84.3% (active). In addition, the growth inhibition in experiment [5] (setting [7]) was 80% (active); in experiment [5] (setting [8]), 79% (active); in experiment [5] (at 50.0 µM) it was 83.8% (active); in experiment [6] (setting [7]) it was 71% (active); in experiment [6] (setting [8]) it was 77% (active); in experiment [6] (at 50.0 µM) it was 84% (active).
For `CCCCOOC(=O)c1ccccc1C(=O)OOCCCC`, the growth inhibition in experiment [1] (setting [7]) was 47%; in experiment [1] (setting [8]), 99% (active); in experiment [1] (at 50.0 µM) it was 99.3% (active); in experiment [2] (setting [7]), 33%; in experiment [2] (setting [8]) it was 100% (active); in experiment [2] (at 50.0 µM) it was 99.5% (active). In addition, the growth inhibition is 41% in experiment [3] (setting [7]); 100% (active) in experiment [3] (setting [8]); 99% (active) in experiment [3] (at 50.0 µM); 51% in experiment [4] (setting [7]); 99% (active) in experiment [4] (setting [8]); 98.7% (active) in experiment [4] (at 50.0 µM). In addition, the growth inhibition in experiment [5] (setting [7]) was 30%; in experiment [5] (setting [8]), 100% (active); in experiment [5] (at 50.0 µM), 99.5% (active); in experiment [6] (setting [7]), 70% (active); in experiment [6] (setting [8]) it was 99% (active); in experiment [6] (at 50.0 µM), 98.8% (active).
Turning to `S=P(OC1CC2CCC1C2)(c1ccccc1)c1ccccc1` (configuration not stated), the growth inhibition in experiment [1] (setting [7]) was 83% (active); in experiment [1] (setting [8]), 98% (active); in experiment [1] (at 50.0 µM), -15.2%; in experiment [2] (setting [7]) it was 90% (active); in experiment [2] (setting [8]), 99% (active); in experiment [2] (at 50.0 µM), 4.1%. Moreover, the growth inhibition in experiment [3] (setting [7]) is 86% (active); in experiment [3] (setting [8]), 97% (active); in experiment [3] (at 50.0 µM), -0.75%; in experiment [4] (setting [7]), 87% (active); in experiment [4] (setting [8]) it was 98% (active); in experiment [4] (at 50.0 µM), 30.4%. In addition, the growth inhibition was 88% (active) in experiment [5] (setting [7]); 97% (active) in experiment [5] (setting [8]); -10.6% in experiment [5] (at 50.0 µM); 91% (active) in experiment [6] (setting [7]); 99% (active) in experiment [6] (setting [8]); 1.2% in experiment [6] (at 50.0 µM).
As for `CCCCCCCC[N+]12CN3CN(CN(C3)C1)C2`, the growth inhibition in experiment [1] (setting [7]) is -5%; in experiment [1] (setting [8]), -21%; in experiment [1] (at 50.0 µM) it was 1.75%; in experiment [2] (setting [7]), -2%; in experiment [2] (setting [8]), -33%; in experiment [2] (at 50.0 µM), 4.1%. Moreover, the growth inhibition in experiment [3] (setting [7]) is -6%; in experiment [3] (setting [8]), -28%; in experiment [3] (at 50.0 µM), 7.75%; in experiment [4] (setting [7]) it was 2%; in experiment [4] (setting [8]) it was -38%; in experiment [4] (at 50.0 µM), 30.4%. Moreover, the growth inhibition is 1% in experiment [5] (setting [7]); -25% in experiment [5] (setting [8]); 31.8% in experiment [5] (at 50.0 µM); -1% in experiment [6] (setting [7]); -26% in experiment [6] (setting [8]); 16.9% in experiment [6] (at 50.0 µM).
For `C/C(=N/NC(N)=S)c1ccc(Cl)cc1`, the growth inhibition in experiment [1] (setting [7]) was 9%; in experiment [1] (setting [8]), 94% (active); in experiment [1] (at 50.0 µM), 96.5% (active); in experiment [2] (setting [7]), -17%; in experiment [2] (setting [8]), 89% (active); in experiment [2] (at 50.0 µM) it was 97.1% (active). The growth inhibition was 5% in experiment [3] (setting [7]); 93% (active) in experiment [3] (setting [8]); 94% (active) in experiment [3] (at 50.0 µM); -10% in experiment [4] (setting [7]); 92% (active) in experiment [4] (setting [8]); 92.5% (active) in experiment [4] (at 50.0 µM). For the same molecule, the growth inhibition is 41% in experiment [5] (setting [7]); 94% (active) in experiment [5] (setting [8]); 95.3% (active) in experiment [5] (at 50.0 µM); 8% in experiment [6] (setting [7]); 96% (active) in experiment [6] (setting [8]); 97.2% (active) in experiment [6] (at 50.0 µM).
For `O=[N+]([O-])/C=C/c1ccc(Cl)cc1`, the growth inhibition in experiment [1] (setting [7]) was 79% (active); in experiment [1] (setting [8]) it was 99% (active); in experiment [1] (at 50.0 µM) it was 99% (active); in experiment [2] (setting [7]) it was 59%; in experiment [2] (setting [8]), 100% (active); in experiment [2] (at 50.0 µM), 99.8% (active). Further, the growth inhibition in experiment [3] (setting [7]) is 54%; in experiment [3] (setting [8]) it was 100% (active); in experiment [3] (at 50.0 µM), 99.5% (active); in experiment [4] (setting [7]), 19%; in experiment [4] (setting [8]) it was 99% (active); in experiment [4] (at 50.0 µM), 99% (active). The growth inhibition was 45% in experiment [5] (setting [7]); 99% (active) in experiment [5] (setting [8]); 99.5% (active) in experiment [5] (at 50.0 µM); 80% (active) in experiment [6] (setting [7]); 99% (active) in experiment [6] (setting [8]); 99.5% (active) in experiment [6] (at 50.0 µM).
For `Oc1cc(Cl)c(Cl)cc1Cl.[Cu+2]`, the growth inhibition in experiment [1] (setting [7]) is 78% (active); in experiment [1] (setting [8]) it was 96% (active); in experiment [1] (at 50.0 µM), 99% (active); in experiment [2] (setting [7]), 45%; in experiment [2] (setting [8]), 98% (active); in experiment [2] (at 50.0 µM), 98.9% (active). The growth inhibition in experiment [3] (setting [7]) is 48%; in experiment [3] (setting [8]), 70% (active); in experiment [3] (at 50.0 µM), 99.3% (active); in experiment [4] (setting [7]), 21%; in experiment [4] (setting [8]), 98% (active); in experiment [4] (at 50.0 µM), 97.7% (active). In addition, the growth inhibition in experiment [5] (setting [7]) was 97% (active); in experiment [5] (setting [8]) it was 97% (active); in experiment [5] (at 50.0 µM), 99% (active); in experiment [6] (setting [7]), 91% (active); in experiment [6] (setting [8]) it was 97% (active); in experiment [6] (at 50.0 µM), 99.2% (active).
Turning to `ClCCN(CCCl)c1ccc(C2N(Cc3ccc(Cl)cc3)CCN2Cc2ccc(Cl)cc2)cc1`, the growth inhibition is 25% in experiment [1] (setting [7]); 86% (active) in experiment [1] (setting [8]); 79.4% (active) in experiment [1] (at 50.0 µM); 44% in experiment [2] (setting [7]); 85% (active) in experiment [2] (setting [8]); 60.5% in experiment [2] (at 50.0 µM). The growth inhibition is 53% in experiment [3] (setting [7]); 94% (active) in experiment [3] (setting [8]); 80.9% (active) in experiment [3] (at 50.0 µM); 13% in experiment [4] (setting [7]); 85% (active) in experiment [4] (setting [8]); 46.9% in experiment [4] (at 50.0 µM). Further, the growth inhibition in experiment [5] (setting [7]) is 22%; in experiment [5] (setting [8]) it was 71% (active); in experiment [5] (at 50.0 µM), 48%; in experiment [6] (setting [7]), 76% (active); in experiment [6] (setting [8]), 97% (active); in experiment [6] (at 50.0 µM) it was 79.5% (active).
